Source: the supplement of paper PMC10338343
± gives the standard deviation.

The sequences below were run on EfPiwi piRISC loaded with L1MC piRNA (26 nt) (assay: pre-steady-state target cleavage rate (min^-1); auxiliary factor: 500 nM Ephydatia muelleri Gtsf1; guide: L1MC piRNA 5'p-UAACUAAAUACUAUGCAAGCUGUAGG; MIWI and MILI are mouse PIWI proteins and EfPiwi is from a freshwater sponge; tags in brackets are library labels; higher = faster piRNA-guided slicing of the target).
In short: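 Using HEPES–potassium acetate buffer at 33 °C, 1 nM active affinity-purified piRISC with a single synthetic guide was mixed with 0.1 nM transcribed, DNA-blocked target RNA library for 0–8 or 0–960 min, with or without 500 nM GTSF1 partner protein. Uncleaved targets were sequenced and normalised to depth and to weakly complementary targets, and three trials were pooled with k3 capped at 0.0001 min^-1. A burst-and-steady-state fit gave the pre-steady-state cleavage rate.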

Sequence	pre-steady-state target cleavage rate
UCCUGGAACAGCUUCCAUAGUAUUUAGAUA	0.00228 ± 0.0017
UCCUGGAUGUCGAACGUUAGUAUUUAGUCA	< 0.0001
UCCUGCUACAGCUUGCAUAGUAAUUAGAUA	0.00345 ± 0.0018
UCCUGGUACUGCUUGCAUAGUAUUUUCAAA	0.00285 ± 0.0022
UCCUGGAUGAGCUUGCGAUAGUAUUUAGUUA	0.00307 ± 0.0022
UCCUGCUACAGCUUCAUAGUAUUUAGUUA	0.00994 ± 0.0031
UCCUGCUAGUGCUUGCAUAGUAUUUAGUAA	0.00297 ± 0.0015
UCCUGGAUGUCGAACGUUAGUAAAAAGUUA	< 0.0001
UCCUGCUACAGCUUGCAUAGUAAAUAGUAA	0.00351 ± 0.0022
UCCUGGUUCAGCUUGCAUAGUAAUUAGUUA	0.0107 ± 0.0037
UCCUGCUAGAGCUUGCAUAGUAUUUAGAAA	0.00419 ± 0.0022
UCCUGGAUGUCGAACCAUAGUAUUAAGUUA	< 0.0001
UCCUGCUACUGCAUGCAUAGUAUUUAGUUA	0.00847 ± 0.0024
UCCUGCUAGUCCUUGCAUAGUAUUUAGAAA	0.00294 ± 0.0025
UCCUGGAUGUCGAACGUAUGUAUUUUAGUUA	< 0.0001
UCCUCCUACAGCUUGCAUAGUAUUUUCUUA	0.00493 ± 0.003
UCCUGGAACAGCUUGCAUAGUAUUUGGUUA	0.00496 ± 0.002
UCCUGGAUCAGCUUCCAUAGUAUUUAGAAA	0.00474 ± 0.0027
UCCUGGUACAGCUUGCAUAGUAUAUUAGUUA	0.00489 ± 0.0026
UCCUGCUACUGCUUGCUUAGUAUUUAGUUA	0.0076 ± 0.0022

Sequence	pre-steady-state target cleavage rate
UCCUGGAUCAGCUAGCAUACUAUUUAGUUA	0.00342 ± 0.0018
UCCUGGAUGUCGAACGUAUGUAUUUUGUUA	< 0.0001
UCCUGGAACUGCUUGCAUAGUAUAUAGUUA	0.0584 ± 0.021
UCCUGGAUGUCGAACGUAAGUAUUUGGUUA	< 0.0001
UCCUGGAUGUGCUUGCAUAGUAUUUAAGUUA	0.0404 ± 0.015
UCCUGGUACAGGAUGCAUAGUAUUUAGAAA	0.00448 ± 0.004
UCCUCCUACAGUCUUGCAUAGUAUUUAGUUA	0.0171 ± 0.006
UCCUGCAACAGCUUGCAUAGUAUUUUGUUA	0.00469 ± 0.0013
UCCUGGAUGUCGAACGAUACAUUUUAGUUA	< 0.0001
UCCUCCAUGAGCUUGCAUAGUAUUUAGUAA	0.00588 ± 0.0024
UCCUGGAUGUCGAAGGAUACUAUUUAGUUA	< 0.0001
UCCUGGAUGUCGAACGUAUCUAUGUAGUUA	< 0.0001
UCCUCGUACUGCUUGCAUAGUAUUUAGUUA	0.0721 ± 0.018
UCCUGGAUGUCGAACCAUAGUAUUUACGUUA	< 0.0001
UCCUGGUAGAGCUUGGAUAGUAUUUAGUUA	0.004 ± 0.0023
UCCUCCUACAGCUUGCAUAGUAUUAUGUAA	0.00434 ± 0.0026
UCCUGGUACAGCUUGCAUUGUAUUUAGAUA	0.00292 ± 0.0018
UCCUGGAUGUCGACGCAUAGUAUUUAGUUA	0.00545 ± 0.0032
UCCUGCUACAGCUUGCAUAGUAAUUUCAAA	0.00378 ± 0.0027
UCCUGGUACAGCUUGCAUAGUAUCUUAGUUA	0.00588 ± 0.0027
